This is an account of results in ChEMBL document CHEMBL1961873, “Compounds: GSK PKIS; Assays: Nanosyn kinase panel” (2012).

Usually inhibition stands for the change of the read-out against control, counted positive when it falls.

For the first assay, the target named is Cyclin-dependent kinase 5 (Homo sapiens) (UniProt Q00535). The following applies: at 1 µM.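 Further: mean value of inhibition, with the enzyme tested as CDK5/p35.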
Cyclin-dependent kinase 5 (Homo sapiens), sequence (Q00535 whole entry, looked up): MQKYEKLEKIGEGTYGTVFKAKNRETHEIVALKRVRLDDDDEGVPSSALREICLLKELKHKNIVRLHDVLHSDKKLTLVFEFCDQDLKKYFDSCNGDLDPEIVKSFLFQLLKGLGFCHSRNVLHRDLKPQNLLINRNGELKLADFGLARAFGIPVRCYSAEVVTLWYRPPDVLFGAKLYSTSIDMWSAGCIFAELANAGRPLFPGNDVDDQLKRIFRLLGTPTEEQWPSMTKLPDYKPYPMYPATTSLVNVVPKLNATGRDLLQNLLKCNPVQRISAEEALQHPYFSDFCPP
On to `CN(C)c1ccc2c(c1)/C(=C/Nc1ccc(S(N)(=O)=O)cc1)C(=O)N2`, for which the inhibition stood at 57%.
For `CN(C)CCCNc1nccc(-c2c(-c3ccc(F)cc3)nn3cc(C(F)(F)F)ccc23)n1`, the inhibition came to 1.69%.
As for `CCC(=O)Nc1ccc(C)c(-c2ccc(C(=O)NCC3CC3)cc2)c1`, the inhibition came out at 1.54%.
Take `NS(=O)(=O)c1ccc(Nc2cc(-c3ccc(O)c(F)c3)n[nH]2)cc1`: the inhibition turned out to be 68.7%.
With `COc1cc2ncn(-c3cc(OCCc4ccccc4)c(C(N)=O)s3)c2cc1OC`, the inhibition came to 1.45%.
Still for that read-out and setting: in the case of `Cc1ccc(C(=O)NC(C)C)cc1-c1ccc(C(=O)NCC2CC2)cc1` it was 2.73%; in that of `NCc1ccc(-n2c(-c3nonc3N)nc3cnccc32)cc1`, 11.9%; in that of `COc1cc(Nc2ncc3c(C)nc(-c4cccc(C(F)(F)F)c4)n3n2)cc(OC)c1OC`, 9.6%.

In a further assay the target is Cyclin-dependent kinase 6 (Homo sapiens) (UniProt Q00534). The following applies: at 0.1 µM.
Cyclin-dependent kinase 6 (Homo sapiens), sequence (Q00534 whole entry): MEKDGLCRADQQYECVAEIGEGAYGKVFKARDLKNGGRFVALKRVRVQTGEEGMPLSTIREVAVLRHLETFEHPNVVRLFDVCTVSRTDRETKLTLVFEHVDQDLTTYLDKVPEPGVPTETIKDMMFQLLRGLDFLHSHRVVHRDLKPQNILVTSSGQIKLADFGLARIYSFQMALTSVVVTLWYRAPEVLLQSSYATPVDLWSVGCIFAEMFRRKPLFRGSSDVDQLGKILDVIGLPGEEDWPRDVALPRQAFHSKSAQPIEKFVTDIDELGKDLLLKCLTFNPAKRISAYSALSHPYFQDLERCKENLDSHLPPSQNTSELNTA
As to `CN(c1ccc(NC(=O)Nc2c(Cl)cccc2Cl)cc1)c1ccnc(Nc2cccc(CS(C)(=O)=O)c2)n1`, the inhibition was 3.57%.
Same read-out and setting: in the case of `CCS(=O)(=O)c1ccc(OC)c(Nc2ncc(-c3cccc(-c4ccccc4F)c3)o2)c1` it was 0.01%; in that of `CS(=O)(=O)CCNCc1ccc(-c2ccc3ncnc(Nc4ccc(OCc5ccccc5)c(Br)c4)c3c2)o1`, -4.44%; in that of `N#Cc1ccc(Oc2nccc(-c3c(-c4ccc(F)cc4)ncn3C3CCNCC3)n2)cc1`, 1.26%.
Same read-out and setting: in the case of `Fc1ccc(-c2ncn(C3CCNCC3)c2-c2ccnc(Oc3ccc4c(c3)OCO4)n2)cc1` it was 1.03%; in that of `COc1cc(N2CCN(C(C)C)CC2)ccc1Nc1nc(Nc2ccc(F)cc2C(=O)NC[C@@H](O)CO)c2cc[nH]c2n1`, -8.05%.
Still for that read-out and setting: in the case of `O=C1NC(=O)C(c2cccc(Cl)c2)=C1Nc1ccc(Cl)c(C(=O)O)c1` it was -2.3%.
As for `NC(=O)c1cc(-c2ccncc2)cc(-c2ccccc2)c1N`, the inhibition is -1.43%.
As to `CS(=O)(=O)CCNCc1cc(-c2cc3c(Nc4ccc(OCc5cccc(F)c5)c(Cl)c4)ncnc3s2)cs1`, the inhibition was -2.32%.
Still for that read-out and setting: in the case of `Cc1ccc(C(=O)NC2CCC2)cc1-c1ccc(C(=O)NCC2CC2)cc1` it was -2.65%.
Same read-out and setting: then `NC(=O)c1cc(-c2ccc(F)cc2)cc(-c2ccncc2)c1N`, with 0.37%.
Take `O=C(Nc1n[nH]c2cc(-c3ccccc3)ccc12)C1CC1`: the inhibition worked out at 1.28%.
Same read-out and setting: in the case of `O=C(Nc1n[nH]c2nc(-c3ccc(O)cc3)c(Br)cc12)C1CC1` it was 38.9%; in that of `C/C(Nc1ccc(S(N)(=O)=O)cc1)=C1/C(=O)Nc2ccccc21`, 37%.
Turning to `O=C1Nc2ccccc2/C1=C/Nc1ccc(-n2cncn2)cc1`, the inhibition worked out at 18%.
On the same count and under the same terms, in the case of `CCc1nccc2c1nc(-c1nonc1N)n2CC` it was -8.01%; in that of `CCN(CC)Cc1ccc(Nc2nccc(-c3cnn4ncccc34)n2)cc1`, 25.9%; in that of `Fc1ccc(-c2ncn(C3CCNCC3)c2-c2ccnc(Oc3ccc(F)c(F)c3)n2)cc1`, -4.37%.
The same measure, in the same setting: then `C[C@@H](Oc1cc(-n2cnc3ccc(OCC4CCN(C)CC4)cc32)sc1C(N)=O)c1ccccc1Cl`, with 0.41%.
Same read-out and setting: then `COc1ccc2cc(-c3c(-c4ccncc4)nc(-c4ccc([S+](C)[O-])cc4C)n3C)ccc2c1` (stereo unspecified), with 2.45%; and `CN1CCN(CCCNc2nc3ccc(Oc4ccc(NC(=O)Nc5cc(C(F)(F)F)ccc5F)cc4)cc3[nH]2)CC1`, with -4.09%; and `Nc1nccc(-c2c(-c3ccc(F)cc3)ncn2C2CCC(O)CC2)n1` (stereo unspecified), with 1.41%.
For the compound `c1ccc(Oc2ccc(Nc3ncc(-c4ccccc4)o3)cc2)cc1`, the inhibition amounted to 1.34%.
Turning to `COc1ccc(-c2ccc3c(NC(=O)C4CC4)n[nH]c3n2)cc1`, the inhibition worked out at 5.98%.
The same measure, in the same setting: then `O=C(Nc1n[nH]c2nc(-c3ccco3)ccc12)C1CC1`, with 3.9%; and `CCS(=O)(=O)c1ccc(OC)c(Nc2ncc(-c3ccccc3Cl)o2)c1`, with 4.47%.
Take `CN(C)c1ccc2c(c1)/C(=C/Nc1ccc(S(N)(=O)=O)cc1)C(=O)N2`: the inhibition was determined as 4.7%.
Regarding `CN(C)CCCNc1nccc(-c2c(-c3ccc(F)cc3)nn3cc(C(F)(F)F)ccc23)n1`, the inhibition was -1.2%.
For the compound `CCC(=O)Nc1ccc(C)c(-c2ccc(C(=O)NCC3CC3)cc2)c1`, the inhibition came to 0.4%.
Still for that read-out and setting: in the case of `NS(=O)(=O)c1ccc(Nc2cc(-c3ccc(O)c(F)c3)n[nH]2)cc1` it was 21.6%.
The same measure, in the same setting: then `COc1cc2ncn(-c3cc(OCCc4ccccc4)c(C(N)=O)s3)c2cc1OC`, with -3.45%; and `Cc1ccc(C(=O)NC(C)C)cc1-c1ccc(C(=O)NCC2CC2)cc1`, with -1.81%; and `NCc1ccc(-n2c(-c3nonc3N)nc3cnccc32)cc1`, with -0.37%.
The same measure, in the same setting: then `COc1cc(Nc2ncc3c(C)nc(-c4cccc(C(F)(F)F)c4)n3n2)cc(OC)c1OC`, with 3.14%.

For a further assay the target is unchanged. The settings on record: at 1 µM.
As for `CN(c1ccc(NC(=O)Nc2c(Cl)cccc2Cl)cc1)c1ccnc(Nc2cccc(CS(C)(=O)=O)c2)n1`, the inhibition is -0.75%.
Still for that read-out and setting: then `CCS(=O)(=O)c1ccc(OC)c(Nc2ncc(-c3cccc(-c4ccccc4F)c3)o2)c1`, with 1.94%; and `CS(=O)(=O)CCNCc1ccc(-c2ccc3ncnc(Nc4ccc(OCc5ccccc5)c(Br)c4)c3c2)o1`, with -4.65%.
In the case of `N#Cc1ccc(Oc2nccc(-c3c(-c4ccc(F)cc4)ncn3C3CCNCC3)n2)cc1`, the inhibition is -1.15%.
On the same count and under the same terms, in the case of `Fc1ccc(-c2ncn(C3CCNCC3)c2-c2ccnc(Oc3ccc4c(c3)OCO4)n2)cc1` it was 2.27%; in that of `COc1cc(N2CCN(C(C)C)CC2)ccc1Nc1nc(Nc2ccc(F)cc2C(=O)NC[C@@H](O)CO)c2cc[nH]c2n1`, -5.78%; in that of `O=C1NC(=O)C(c2cccc(Cl)c2)=C1Nc1ccc(Cl)c(C(=O)O)c1`, 1.32%.
Turning to `NC(=O)c1cc(-c2ccncc2)cc(-c2ccccc2)c1N`, the inhibition is 2.3%.
Same read-out and setting: in the case of `CS(=O)(=O)CCNCc1cc(-c2cc3c(Nc4ccc(OCc5cccc(F)c5)c(Cl)c4)ncnc3s2)cs1` it was -0.13%; in that of `Cc1ccc(C(=O)NC2CCC2)cc1-c1ccc(C(=O)NCC2CC2)cc1`, 1.04%.
On the same count and under the same terms, then `NC(=O)c1cc(-c2ccc(F)cc2)cc(-c2ccncc2)c1N`, with -0.58%; and `O=C(Nc1n[nH]c2cc(-c3ccccc3)ccc12)C1CC1`, with 23.7%.
Turning to `O=C(Nc1n[nH]c2nc(-c3ccc(O)cc3)c(Br)cc12)C1CC1`, the inhibition is 74.7%.
With `C/C(Nc1ccc(S(N)(=O)=O)cc1)=C1/C(=O)Nc2ccccc21`, the inhibition turned out to be 74.7%.
Turning to `O=C1Nc2ccccc2/C1=C/Nc1ccc(-n2cncn2)cc1`, the inhibition was 66.2%.
`CCc1nccc2c1nc(-c1nonc1N)n2CC`: the inhibition was -0.61%.
Turning to `CCN(CC)Cc1ccc(Nc2nccc(-c3cnn4ncccc34)n2)cc1`, the inhibition amounted to 62.1%.
For the compound `Fc1ccc(-c2ncn(C3CCNCC3)c2-c2ccnc(Oc3ccc(F)c(F)c3)n2)cc1`, the inhibition was -0.06%.
Take `C[C@@H](Oc1cc(-n2cnc3ccc(OCC4CCN(C)CC4)cc32)sc1C(N)=O)c1ccccc1Cl`: the inhibition was determined as 0.37%.
Regarding `COc1ccc2cc(-c3c(-c4ccncc4)nc(-c4ccc([S+](C)[O-])cc4C)n3C)ccc2c1` (stereo unspecified), the inhibition stood at 4.45%.
With `CN1CCN(CCCNc2nc3ccc(Oc4ccc(NC(=O)Nc5cc(C(F)(F)F)ccc5F)cc4)cc3[nH]2)CC1`, the inhibition is -1.64%.
Regarding `Nc1nccc(-c2c(-c3ccc(F)cc3)ncn2C2CCC(O)CC2)n1` (stereo unspecified), the inhibition amounted to 1.1%.
Consider `c1ccc(Oc2ccc(Nc3ncc(-c4ccccc4)o3)cc2)cc1`, for which the inhibition was determined as 3.56%.
Still for that read-out and setting: then `COc1ccc(-c2ccc3c(NC(=O)C4CC4)n[nH]c3n2)cc1`, with 38%; and `O=C(Nc1n[nH]c2nc(-c3ccco3)ccc12)C1CC1`, with 8.22%.
`CCS(=O)(=O)c1ccc(OC)c(Nc2ncc(-c3ccccc3Cl)o2)c1`: the inhibition was 3.06%.
Still for that read-out and setting: then `CN(C)c1ccc2c(c1)/C(=C/Nc1ccc(S(N)(=O)=O)cc1)C(=O)N2`, with 48.2%.
Still for that read-out and setting: in the case of `CN(C)CCCNc1nccc(-c2c(-c3ccc(F)cc3)nn3cc(C(F)(F)F)ccc23)n1` it was -0.54%; in that of `CCC(=O)Nc1ccc(C)c(-c2ccc(C(=O)NCC3CC3)cc2)c1`, 0%.
The same measure, in the same setting: in the case of `NS(=O)(=O)c1ccc(Nc2cc(-c3ccc(O)c(F)c3)n[nH]2)cc1` it was 70.9%; in that of `COc1cc2ncn(-c3cc(OCCc4ccccc4)c(C(N)=O)s3)c2cc1OC`, 2.54%.
For the compound `Cc1ccc(C(=O)NC(C)C)cc1-c1ccc(C(=O)NCC2CC2)cc1`, the inhibition is -0.75%.
Take `NCc1ccc(-n2c(-c3nonc3N)nc3cnccc32)cc1`: the inhibition came to 5.55%.
The same measure, in the same setting: in the case of `COc1cc(Nc2ncc3c(C)nc(-c4cccc(C(F)(F)F)c4)n3n2)cc(OC)c1OC` it was 7.16%.
